We go through 17 molecules from PubChem BioAssay (Tox21).

The nature of assay [1]: qHTS assay to identify aromatase inhibitors - cell viability counter screen (AID 743084).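 Also: cells stimulated with testosterone during compound exposure; nearly all actives have a fitted effect of over 55% in size.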 A general note: In qHTS, concentration-response curves come from the screen itself.
Assay [2] concerns the target Aryl hydrocarbon receptor (Homo sapiens) (UniProt P35869). Description: qHTS assay to identify small molecule that activate the aryl hydrocarbon receptor (AhR) signaling pathway (AID 743085). Also: nearly all actives have a fitted effect of over 15% in size. Also: potency is read from the fitted curve at half-maximal effect.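 As to activation: HG2L7.5c1 human HepG2 liver cells with stably integrated DRE-driven firefly reporter; series mostly up to about 70 µM.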 The procedure, abridged:
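A multiplexed format paired cell viability (CellTiter-Fluor fluorescence) with AhR-dependent luciferase output (ONE-Glo luminescence) in the same wells of HepG2 DRE-luc cells after 24 h compound exposure at 37C.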

Assay [3] can be described thus: qHTS assay to identify small molecule that activate the aryl hydrocarbon receptor (AhR) signaling pathway - cell viability counter screen (AID 743086).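 Also: HepG2 liver cells carrying the AhR DRE luciferase reporter; series mostly up to about 70 µM; nearly all actives have a fitted effect of over 45% in size.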 The procedure, abridged: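 HepG2-AhR-luc (HG2L7.5c1) cells, 4000/well, treated 24 h at 37 C with compound; viability measured as CellTiter-Fluor fluorescence after 30 min in the same wells as the luciferase read.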

Assay [4] deals with Peroxisome proliferator-activated receptor gamma (Homo sapiens) (UniProt P37231). Description: qHTS assay to identify small molecule agonists of the peroxisome proliferator-activated receptor gamma (PPARg) signaling pathway (AID 743094; active = well fitted activation curve with a large enough effect in the signal ratio in the repeat runs, not every such curve was filed as active; the % refers to the signal ratio). A digest of the protocol: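 GeneBLAzer PPARg UAS-bla HEK293H cells were plated, rested 5 h, then exposed to compounds for 17 h at 37C. Beta-lactamase activity was read by LiveBLAzer B/G FRET substrate fluorescence after 1 h at room temperature.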

For assay [5] the target is unchanged. Description: qHTS assay to identify small molecule antagonists of the peroxisome proliferator-activated receptor gamma (PPARg) signaling pathway (AID 743191; calls by dose curve; also: nearly all actives have a fitted effect of over 30% in size; also: potency is read from the fitted curve at half-maximal effect). A digest of the protocol:
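GeneBLAzer PPARg UAS-bla HEK293H cells, 5 h post-plating, exposed to compounds 17 h at 37C. LiveBLAzer B/G FRET substrate added for 1 h at room temperature; beta-lactamase reporter read by fluorescence intensity.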

Assay [6] is described as follows: qHTS assay to identify small molecule antagonists of the peroxisome proliferator-activated receptor gamma (PPARg) signaling pathway - cell viability counter screen (AID 743194). Also: nearly all actives have a fitted effect of over 55% in size. To be noted: Potency: co-treated with 50 nM rosiglitazone. The procedure, abridged: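 Cytotoxicity counter screen in PPARg-bla HEK293H cells, same wells as reporter assay. Compounds plus 50 nM rosiglitazone (final) for 17 h at 37 C, then viability read by CellTiter-Glo luminescence.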

Assay [7] is described as follows: qHTS assay for small molecule agonists of the antioxidant response element (ARE) signaling pathway - cell viability counter screen (AID 743203; calls by dose curve; also: nearly all actives have a fitted effect of over 55% in size). The procedure, abridged: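 ARE-bla HepG2 cells were plated, rested 5 h at 37C/5% CO2, then exposed to compounds in DMSO for 16 h. Viability was read as CellTiter-Glo luminescence after 30 min at room temperature, in the same wells as the ARE screen.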

Assay [8] is described as follows: qHTS assay for small molecule activators of the heat shock response signaling pathway - cell viability counter screen (AID 743209). Also: nearly all actives have a fitted effect of over 50% in size. A digest of the protocol: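 HSE-bla HeLa cells plated overnight, then exposed to Tox21 compounds (23 nL in DMSO) for 5 h at 37 C. After the bla reporter read, CellTiter-Glo was added in the same wells and luminescence read after 30 min at room temperature.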

Assay [9] is described as follows: qHTS assay for small molecule agonists of the antioxidant response element (ARE) signaling pathway (AID 743202; active = well fitted activation curve with a large enough effect in the signal ratio in the repeat runs, not every such curve was filed as active; the % refers to the signal ratio). A digest of the protocol:
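Agonist mode reporter screen: HepG2 cells with ARE-controlled beta-lactamase are incubated with test compounds for 16 h at 37 C, and beta-lactamase activity is measured as fluorescence of cleaved B/G FRET substrate.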

A short description of assay [10]: qHTS assay for small molecule activators of the heat shock response signaling pathway (AID 743210; active = well fitted activation curve with a large enough effect in the signal ratio in the repeat runs, with a control signal flat, not every such curve was filed as active; the % refers to the signal ratio;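 also: HeLa cells with beta-lactamase reporter driven by heat shock elements; series mostly up to about 63 µM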). A digest of the protocol:
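Quantitative high-throughput format using an engineered HeLa line in which heat shock response elements drive beta-lactamase; after 5 h with compound, cells received a B/G FRET substrate and fluorescence was read.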

Inconclusive results are not listed. A number with no mark means an inactive call. Active and inactive are the calls of the source. Unless noted, calls follow the shape of the dose curve; as a rule, active = well fitted curve in the direction sought with a large enough effect in the repeat runs; inconclusive = weak or mixed curves; inactive = no such curve, though single readings can be large; an effect the other way counts as inactive or inconclusive.

Sequence of Peroxisome proliferator-activated receptor gamma (Homo sapiens) (P37231 whole entry, looked up): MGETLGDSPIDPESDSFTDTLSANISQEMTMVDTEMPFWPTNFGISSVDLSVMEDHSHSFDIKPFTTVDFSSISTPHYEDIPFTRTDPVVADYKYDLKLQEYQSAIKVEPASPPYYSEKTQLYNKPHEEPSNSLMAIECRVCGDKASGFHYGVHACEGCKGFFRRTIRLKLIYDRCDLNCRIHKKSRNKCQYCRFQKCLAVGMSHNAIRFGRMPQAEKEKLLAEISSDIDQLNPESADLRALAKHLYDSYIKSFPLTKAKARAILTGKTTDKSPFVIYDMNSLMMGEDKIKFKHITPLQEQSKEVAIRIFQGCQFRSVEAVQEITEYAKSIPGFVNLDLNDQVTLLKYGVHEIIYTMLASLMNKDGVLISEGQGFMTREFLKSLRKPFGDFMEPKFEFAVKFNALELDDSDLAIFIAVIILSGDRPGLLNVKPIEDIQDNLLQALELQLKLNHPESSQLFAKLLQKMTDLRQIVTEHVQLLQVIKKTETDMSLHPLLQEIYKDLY
Sequence of Aryl hydrocarbon receptor (Homo sapiens) (P35869 whole entry, looked up): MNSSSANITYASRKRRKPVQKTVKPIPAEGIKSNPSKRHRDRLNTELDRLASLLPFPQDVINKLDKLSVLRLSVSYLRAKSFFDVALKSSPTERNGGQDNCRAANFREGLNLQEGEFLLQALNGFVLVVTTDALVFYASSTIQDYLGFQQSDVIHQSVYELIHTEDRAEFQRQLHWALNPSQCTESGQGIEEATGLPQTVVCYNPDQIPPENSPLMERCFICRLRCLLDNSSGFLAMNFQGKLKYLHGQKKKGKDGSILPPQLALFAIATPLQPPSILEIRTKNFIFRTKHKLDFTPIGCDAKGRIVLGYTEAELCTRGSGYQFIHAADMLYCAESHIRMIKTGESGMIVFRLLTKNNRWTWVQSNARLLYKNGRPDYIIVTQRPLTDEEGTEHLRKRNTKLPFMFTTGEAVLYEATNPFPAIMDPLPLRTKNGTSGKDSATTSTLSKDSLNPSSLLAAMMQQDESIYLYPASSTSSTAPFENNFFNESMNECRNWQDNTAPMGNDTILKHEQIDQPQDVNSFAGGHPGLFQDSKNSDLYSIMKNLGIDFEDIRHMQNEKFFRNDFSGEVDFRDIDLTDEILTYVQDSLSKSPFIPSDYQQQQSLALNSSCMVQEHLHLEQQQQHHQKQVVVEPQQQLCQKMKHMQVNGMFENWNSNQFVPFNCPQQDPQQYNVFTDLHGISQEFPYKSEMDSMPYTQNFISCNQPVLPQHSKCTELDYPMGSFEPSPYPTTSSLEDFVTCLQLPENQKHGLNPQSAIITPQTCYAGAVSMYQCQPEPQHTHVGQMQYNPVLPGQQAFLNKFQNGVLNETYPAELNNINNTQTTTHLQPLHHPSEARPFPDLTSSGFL

On to `N#CC1(N=NC2(C#N)CCCCC2)CCCCC1`, for which the Potency result in assay [1], in assay [2], in assay [3], in [4], in [5] and in assay [6] was “inactive” in each case. Moreover, the Potency entry in assay [7] and in assay [8] was “inactive” in each case.

As to `CCCCOC(=O)CCC(=O)OCCCC`, the Potency result in assay [1], in assay [2], in [3], in [4], in assay [5] and in [6] was “inactive” throughout. Also, the Potency entry in assay [9], in assay [7], in [8] and in [10] was “inactive” throughout.

Consider `CCCC[N+](CCCC)(CCCC)CCCC`, for which the Potency entry in assay [1], in assay [2], in [3], in assay [4], in assay [5] and in [6] was “inactive” in each case. The Potency result in [9], in assay [7], in assay [8] and in assay [10] was “inactive” each time.

With `CCC1(CC)C(=O)NC(=O)NC1=O`, the Potency entry in [1], in assay [2], in assay [3], in assay [4], in [5] and in [6] was “inactive” each time. In addition, the Potency result in [7] and in [8] was “inactive” each time.

Regarding `CC(Cl)C(=O)O` (stereo not drawn), the Potency result in [1], in [2], in assay [3], in assay [4], in assay [5] and in assay [6] was “inactive” in each case. In addition, the Potency result in assay [9], in assay [7], in assay [8] and in assay [10] was “inactive” in each case.

For `ClCc1ccccc1Cl`, the Potency result in [1], in assay [2], in assay [3], in [4], in assay [5] and in [6] was “inactive” each time. The Potency entry in assay [7], in [8] and in assay [10] was “inactive” throughout.

Turning to `CCNC(=O)NC(=O)/C(C#N)=N/OC`, the Potency result in assay [1], in [2], in [3], in [4], in [5] and in [9] was “inactive” each time. For the same molecule, the Potency entry in [7], in assay [8] and in [10] was “inactive” throughout.

As for `CCCN(CCC)c1c([N+](=O)[O-])cc(C(C)C)cc1[N+](=O)[O-]`, the Potency entry in [1], in assay [2], in assay [3], in assay [4], in [5] and in assay [6] was “inactive” throughout. Moreover, the Potency entry in [9], in [7], in assay [8] and in assay [10] was “inactive” throughout.

On to `CC(C)c1ccc(NC(=O)N(C)C)cc1`, for which the Potency result in assay [1], in [3], in assay [4], in [5], in assay [6] and in [9] was “inactive” throughout. Moreover, the Potency result in [7], in assay [8] and in [10] was “inactive” each time. Besides, the Potency in assay [2] is 68.5 µM (active).

`CCCCCl`: the Potency result in assay [1], in assay [2], in assay [3], in assay [4], in assay [5] and in assay [6] was “inactive” each time. The Potency result in assay [9], in [7], in assay [8] and in [10] was “inactive” in each case.

Consider `CC(C)c1ccc(OP(=O)(Oc2ccc(C(C)C)cc2)Oc2ccc(C(C)C)cc2)cc1`, for which the Potency entry in [1], in assay [2], in assay [3], in assay [4], in assay [6] and in assay [9] was “inactive” throughout. In addition, the Potency result in [7], in [8] and in assay [10] was “inactive” each time. Moreover, the Potency in [5] is 38.9 µM (active).

For the molecule `C[C@]12CC[C@H]3[C@@H](CCC4=CC(=O)CC[C@@H]43)[C@@H]1CC[C@@H]2OC(=O)CCc1ccccc1`, the Potency result in assay [1], in assay [2], in assay [3], in assay [4], in [5] and in assay [6] was “inactive” each time. The Potency result in assay [7], in assay [8] and in assay [10] was “inactive” throughout.

For `CCSCc1ccccc1OC(=O)NC`, the Potency result in assay [1], in assay [2], in assay [3], in [4], in assay [5] and in assay [6] was “inactive” in each case. The Potency result in [9], in assay [7], in assay [8] and in assay [10] was “inactive” each time.

As to `CCc1cnc(C2=NC(C)(C(C)C)C(=O)N2)c(C(=O)O)c1` (stereo not drawn), the Potency entry in assay [1], in assay [2], in assay [3], in assay [4], in assay [5] and in [6] was “inactive” throughout. The Potency entry in assay [9], in [7], in assay [8] and in [10] was “inactive” throughout.

`CCCC1CCCCN1` (stereo not drawn): the Potency result in [1], in assay [2], in [3], in assay [4], in assay [5] and in assay [6] was “inactive” throughout. Besides, the Potency entry in assay [9], in [7], in assay [8] and in [10] was “inactive” in each case.

With `NC(=O)CF`, the Potency result in assay [1], in [2], in [3], in assay [4], in [5] and in assay [6] was “inactive” throughout. Further, the Potency entry in assay [9], in assay [7], in [8] and in assay [10] was “inactive” in each case.

On to `O=[N+]([O-])O[C@H]1CO[C@H]2[C@@H]1OC[C@H]2O[N+](=O)[O-]`, for which the Potency result in [1], in [2], in assay [3], in assay [4], in assay [5] and in [6] was “inactive” throughout. Besides, the Potency result in [9], in [7], in assay [8] and in assay [10] was “inactive” throughout.
